# FLuc inh – Firefly luciferase inhibition profiling of diverse chemical library using quantitative high-throughput screening | purified P. pyralis luciferase, luminescence, biochemical | Potency, µM (titrated, usually from 115 µM), most hits filed as inhibitors | 76,000 tested, 2.5% active | AID 1347043, 2019; also: % is scaled to controls: 0 for no effect and ±100 for the full control effect; nearly all actives have a fitted effect of over 65% in size
#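 Biochemical qHTS: compound (6-point titration) added to 10uM D-luciferin plus 10uM ATP in Tris acetate pH 7.5 buffer with Mg, Tween-20 and BSA, then purified enzyme at 10nM; light output imaged.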
# HEK293 tox – Cytotoxic Profiling in HEK 293 Cell Line of Diverse Libraries Using Quantitative High-Throughput Screening; HEK 293 viability, ATP luminescence (CellTiter-Glo), 48-72 h; Potency, µM (titrated, usually from 115 µM), for the others: top-dose activity change, negative = cytotoxicity, actives largely listed as inhibitors; 94,000 tested, 6.6% active; AID 1345083, 2018; also: % is scaled to controls: 0 for no effect and ±100 for the full control effect; nearly all actives have a fitted effect of over 60% in size
#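 ATP-coupled CellTiter-Glo luminescence served as viability read-out, recorded 10 min after reagent addition at room temperature. HEK 293 cells, 250 cells/well, had been incubated with pintool-transferred compound for 48 or 72 hr at 37 degree Celsius.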
# NIH3T3 tox – Cytotoxic Profiling in NIH 3T3 Cell Line of Diverse Libraries Using Quantitative High-Throughput Screening; Potency, µM (top dose mostly 96.7 µM), without a hit: at the top dose activity change, negative = cytotoxicity, most hits filed as inhibitors; 94,000 tested, 4.3% active; NIH 3T3 viability, CellTiter-Glo ATP luminescence, 48-72 h; also: % is scaled to controls: 0 for no effect and ±100 for the full control effect; nearly all actives have a fitted effect of over 55% in size
#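 Cells were seeded at 400 per well, treated with pin-transferred compound, and kept 48 or 72 hr at 37 °C before CellTiter-Glo addition and luminescence imaging of cellular ATP.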
# NPR1 antag – Natriuretic polypeptide receptor (hNpr1) antagonism - Primary qHTS. HEK293 hNpr1 GloSensor cGMP, ANP-stimulated luminescence. Potency, µM (doses to about 46.3 µM), without a hit: top-dose activity change, negative = inhibition, usual class: inhibitors. 76,000 tested, 1.6% active. AID 1347048, 2019; calls by dose curve; also: % is scaled to controls: 0 for no effect and ±100 for the full control effect; nearly all actives have a fitted effect of over 60% in size
# Target sequence (P16066 whole entry, looked up): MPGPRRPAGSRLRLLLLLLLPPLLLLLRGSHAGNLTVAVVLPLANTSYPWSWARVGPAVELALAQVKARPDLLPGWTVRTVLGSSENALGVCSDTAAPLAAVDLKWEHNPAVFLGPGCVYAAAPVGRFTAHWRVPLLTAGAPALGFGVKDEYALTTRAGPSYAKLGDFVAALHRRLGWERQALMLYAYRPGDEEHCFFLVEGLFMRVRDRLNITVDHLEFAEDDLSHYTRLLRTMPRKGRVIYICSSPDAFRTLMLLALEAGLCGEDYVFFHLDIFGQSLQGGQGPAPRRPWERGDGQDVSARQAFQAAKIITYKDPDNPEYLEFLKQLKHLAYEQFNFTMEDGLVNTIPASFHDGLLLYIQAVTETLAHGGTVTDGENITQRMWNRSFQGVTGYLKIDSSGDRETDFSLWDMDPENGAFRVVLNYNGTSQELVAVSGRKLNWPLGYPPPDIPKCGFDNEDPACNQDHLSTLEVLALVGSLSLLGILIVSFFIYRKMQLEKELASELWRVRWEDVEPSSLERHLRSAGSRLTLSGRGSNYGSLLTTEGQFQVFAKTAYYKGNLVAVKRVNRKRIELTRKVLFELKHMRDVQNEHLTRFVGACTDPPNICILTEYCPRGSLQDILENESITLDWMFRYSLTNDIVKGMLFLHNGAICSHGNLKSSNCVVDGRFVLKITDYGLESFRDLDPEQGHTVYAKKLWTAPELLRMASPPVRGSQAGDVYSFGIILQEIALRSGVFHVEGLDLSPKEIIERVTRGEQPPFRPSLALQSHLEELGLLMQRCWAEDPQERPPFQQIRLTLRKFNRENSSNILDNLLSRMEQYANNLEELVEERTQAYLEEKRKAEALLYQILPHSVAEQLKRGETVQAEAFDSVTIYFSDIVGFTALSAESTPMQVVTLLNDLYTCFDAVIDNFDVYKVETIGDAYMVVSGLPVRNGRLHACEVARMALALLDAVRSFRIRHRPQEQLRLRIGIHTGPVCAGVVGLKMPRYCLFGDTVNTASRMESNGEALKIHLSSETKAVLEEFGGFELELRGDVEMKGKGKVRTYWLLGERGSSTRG
#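 Compound pre-incubated 30 min at room temperature on GloSensor-loaded HEK293 cells stably carrying hNpr1 and the pGS-40F cGMP biosensor. Stimulation uses hNppA at 0.1 nM final; luminescence is taken at baseline and 20 min post-agonist.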
# Npr1 antag conf – Natriuretic polypeptide receptor (hNpr1) antagonism - Confirmation; Potency, µM (highest dose often 57.6 µM), without a hit: at the top dose activity change, negative = inhibition, most hits filed as inhibitors; HEK293 hNpr1 cGMP GloSensor luminescence, ANP-stimulated; AID 1347044, 2019; 1,400 tested, 76% active; shares compounds with NPR1 antag; calls by dose curve; also: nearly all actives have a fitted effect of over 70% in size
# NPR2 antag – Natriuretic polypeptide receptor (hNpr2) antagonism - Subtype selectivity assay; HEK293 hNpr2 GloSensor cGMP luminescence, CNP-stimulated; AID 1347046, 2019; Potency, µM (highest dose often 57.6 µM), for the others: top-dose activity change, negative = inhibition, usual class: inhibitors; 1,400 tested, 67% active; shares compounds with NPR1 antag; calls by dose curve; also: nearly all actives have a fitted effect of over 70% in size
# FLuc inh counter – Natriuretic polypeptide receptor (hNpr1) antagonism - Confirmation firefly luciferase (FLuc) inhibition counterscreen; shares compounds with NPR1 antag; purified FLuc enzyme, luminescence, Km substrate; Potency, µM (series often up to 57.6 µM), for the others: at the top dose activity change, negative = inhibition, actives largely listed as inhibitors; 1,400 tested, 0.7% active; AID 1347047, 2019; also: 0% is about no effect
# GloSensor ctrl – Natriuretic polypeptide receptor (hNpr1) antagonism - Counterscreen GloSensor control cell line; 1,400 tested, 69% active; HEK293 GloSensor cGMP, SNP-stimulated, luminescence; AID 1347051, 2019; Potency, µM (titrated, usually from 57.6 µM), for the others: at the highest dose activity change, negative = inhibition, usual class: inhibitors; shares compounds with NPR1 antag; calls by dose curve; also: % is scaled to controls: 0 for no effect and ±100 for the full control effect; nearly all actives have a fitted effect of over 70% in size
# Active calls of the source: *; i = inactive; ? = inconclusive; nt = no result shown; [ ] = another dose, or the depositor's remark. Hits are enriched below; roughly 11% of the tested compounds scored in any of these assays. Unless noted, calls follow the shape of the dose curve; as a rule, active = well fitted curve in the direction sought with a large enough effect; inconclusive = small, poorly fitted or top-dose-only effect, or another doubt; inactive = no such curve, though single readings can be large; an effect the other way counts as inactive or inconclusive. Potency is read from the fitted curve at half-maximal effect.
SMILES,FLuc inh,HEK293 tox,NIH3T3 tox,NPR1 antag,Npr1 antag conf,NPR2 antag,FLuc inh counter,GloSensor ctrl
COc1ccc(C2(C(=O)NC3CCCc4c3[nH]c3ccccc43)CCOCC2)cc1 (centres undefined),i,?,40µM*,?,22µM*,15µM*,-1%,-5%
COc1cc(NC(=O)Cn2c(N(C)Cc3ccccc3)nc(C)cc2=O)cc(OC)c1OC,i,?,?,7.1µM*,11µM*,14µM*,0%,11µM*
COc1ccc(C2Cn3nnc(C(=O)N4CCN(C(=O)c5cc(C)ccc5C)CC4)c3CO2)cc1 (centres undefined),i,?,?,?,?,-23%,-1%,-15%
COc1ccc(-c2cc(N3CCCN(C(=O)c4cccc(Cl)c4)CC3)n[nH]2)cc1,i,?,?,?,24µM*,14µM*,3%,-1%
OCC1(CCOc2ccccc2)CCN(c2nnnn2-c2ccccc2)CC1,i,?,?,0%,nt,nt,nt,nt
COc1ccc(CC(=O)NC2CCN(c3cc(-c4ccc(Cl)cc4)[nH]n3)CC2)cc1OC,i,40µM*,?,18µM*,24µM*,22µM*,-1%,24µM*
CC1=C[C@@H](CNC(=O)c2ccccn2)[C@H](C(C)C)C[C@H]1Cc1nnc(-c2ccncc2)o1,i,22µM*,?,14µM*,18µM*,22µM*,-1%[86.2 µM],18µM*
CCn1c(=O)c2ccnn2c2ccc(C(=O)NCCCOC(C)C)cc21,i,?,-11%,-9%,nt,nt,nt,nt
CCNC(=O)N1CCOc2ccc(CCC(=O)Nc3ccc(C)cc3)cc2C1,i,?,?,11µM*,15µM*,19µM*,-15%,12µM*
COc1cccc(-c2noc(CC3CCN(C(=O)c4ccccc4C)CC3)n2)c1,i,?,?,13µM*,12µM*,17µM*,-5%,12µM*
CNC(=O)c1onc(-c2ccc(Cl)cc2)c1[C@H](C)O,i,-32%[230 µM],-36%[174 µM],-9%[70.6 µM],nt,nt,nt,nt
O=C(CCC1CCCC1)N1CCCC(c2noc(COc3ccccc3F)n2)C1 (centres undefined),i,?,?,?,nt,nt,nt,nt
O=C(CC(c1cccc([N+](=O)[O-])c1)c1c[nH]c2ccccc12)NCc1ccccc1 (centres undefined),i,?,?,-14%,nt,nt,nt,nt
O=C(c1ccc2c(c1)OCO2)N1CCC2(CC1)CC(c1ccccc1)=NO2,i,?,-32%,-9%,nt,nt,nt,nt
CN(C(=O)C1(c2ccc(Cl)cc2)CCOCC1)C1CCc2ccccc21 (centres undefined),nt,?,?,nt,19µM*,9.7µM*,5%,6%
O=C(c1ccc2[nH]ccc2c1)N1CCN(c2cc(-c3ccccc3)[nH]n2)CC1,i,?,?,?,?,?,1%,-27%
Cc1ccccc1CN1CCOc2cc([S+](=O)([O-])Nc3nncs3)ccc2C1,i,-10%[172 µM],?,-1%[70.6 µM],nt,nt,nt,nt
COc1ccc(CC(=O)N2CC(c3nnc(C(C)C)o3)C3(CCOCC3)C2)cc1Cl (centres undefined),i,i,-2%,-4%,nt,nt,nt,nt
CS(=O)(=O)N(Cc1cccnc1)C1CN(C(=O)C2CCCCC2)C1,i,-11%,-31%,-4%,nt,nt,nt,nt
Cc1noc(C)c1-c1cc2c(c(-c3ccc(F)c(Cl)c3)c1)C(=O)N(C)C2,i,?,?,8.9µM*,16µM*,8.9µM*,-1%[86.2 µM],7.9µM*
Cc1nc(C)c(CC(=O)N2CCCC(C)(Cc3ccc4c(c3)OCO4)C2)s1 (centres undefined),i,28µM*,-28%,14µM*,19µM*,22µM*,0%,17µM*
Cc1ccc(CNC(=O)c2ccc3c(c2)CN(Cc2ccc(N(C)C)cc2)CCO3)cc1,i,?,?,11µM*,24µM*,27µM*,2%,27µM*
O=c1cc(-c2cccnc2)oc2c(NCC3CCOCC3)nccc12,i,-14%[172 µM],?,-1%[70.6 µM],nt,nt,nt,nt
Cn1ccc2c(C(=O)NCc3cccnc3)nc(-c3cccc4cc[nH]c34)cc21,i,?,?,?,?,?,-3%[86.2 µM],-20%[86.2 µM]
COc1ccc(CC(=O)NC2CCN(c3cc(-c4ccc(F)cc4)[nH]n3)C2)cc1OC (centres undefined),i,?,?,13µM*,22µM*,22µM*,-1%,24µM*
SMILES,FLuc inh,HEK293 tox,NIH3T3 tox,NPR1 antag,Npr1 antag conf,NPR2 antag,FLuc inh counter,GloSensor ctrl
O=C(NCc1nnc2c(-c3nc(C4CC4)no3)cccn12)c1cccc(F)c1,i,-2%,-4%,4%,nt,nt,nt,nt
COCc1ccc2c(c1)c(OC(C)(C)C(=O)NC1CCOCC1)nn2Cc1cccnc1,i,i,?,-3%[70.6 µM],nt,nt,nt,nt
Cc1nc(N2CCC(C(=O)NC3CCCCCC3)CC2)cc(C(F)(F)F)n1,i,?,-31%,?,14µM*,12µM*,-1%,9.7µM*
O=C(Cc1cccnc1)N1CCc2c(nc3cc(-c4ccccc4)[nH]n3c2=O)C1,?,7%,i,-10%,nt,nt,nt,nt
Oc1ccc(-c2nc(C3CC3)nc3c2CCN(Cc2cccc4ccccc24)CC3)cc1,i,18µM*,?,-24%,-27%[86.2 µM],?,2%[86.2 µM],-32%[86.2 µM]
COc1ccc(C2Cn3nnc(C(=O)N4CCN(C(=O)c5ccc(F)cc5)CC4)c3CO2)cc1 (centres undefined),i,?,-12%,?,22µM*,?,-1%,22µM*
CCOC(=O)c1ccc(NC(=O)Cn2c(N(C)Cc3ccccc3)nc(C)cc2=O)cc1,i,40µM*,?,14µM*,22µM*,22µM*,1%,22µM*
